Reference: PubChem BioAssay (NCATS)
Results filed as inconclusive are left out. Entries that show only a call come without a potency. Active and inactive are the calls of the source. The call rests on the fitted dose curve; in most records, active means well fitted inhibition curve with a large enough effect; inconclusive means small, poorly fitted or top-dose-only effect; inactive means no such curve, though single readings can be large or run the other way. Where a SMILES comes first, the peptide text is derived from it. The star is where a group is joined. AFC = O=c1cc(C(F)(F)F)c2ccc(N*)cc2o1

Assays:
[1] = test system: Zika virus NS2B-NS3 protease (unlinked complex); test: Primary screen GU Rhodamine qHTS for Zika virus inhibitors: Unlinked NS2B-NS3 protease assay (AID 1347159); further: nearly all actives have a fitted effect of over 60% in size
Method in brief: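 In dose–response format, inhibition of unlinked protease (25 nM) was measured with 1.5 microM bis-peptide Rhodamine110 substrate. Aprotinin served as the intraplate control.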

[2] = test system: Zika virus NS2B-NS3 protease (linked construct); test: Primary screen NINDS Rhodamine qHTS for Zika virus inhibitors (AID 1347160); further: nearly all actives have a fitted effect of over 55% in size
Method in brief: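 Each compound, titrated, sat 15 min with 25 nM linked protease before 1.5 microM Rhodamine110 substrate went in. Fluorescence gain over the next 15 min, in pH 8.0 Tris with Tween 20, gave Hill-fitted curves.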

| SMILES | Potency [1] | Potency [2] |
| --- | --- | --- |
| CC(C(O)/C=C/C(C)(C)O)C1CCC2(C)C3C(=O)C=C4C(CCC(O)C4(C)C)C3(C)CCC12C (configuration not stated) | inactive | inactive |
| C[C@@H]1C(=O)O[C@H](C)[C@H]1CC(=O)[C@](C)(O)[C@H]1CC[C@@]2(O)C3=CC(=O)[C@@H]4C[C@@H](O)[C@@H](O)C[C@]4(C)C3CC[C@]12C (some centres not stated) | inactive | inactive |
| CC(/C=C/C1=CC2=CC(=O)C(C)(O)C(O)C2=CO1)=C\C(C)CCO (configuration not stated) | inactive | inactive |
| C=C1C(=O)OC2C1C(O)CC1(C)C(O)CCC(C=O)C21 (configuration not stated) | inactive | inactive |
| CN(C)c1nc(NC2CCC(NC(=O)c3ccc(F)c(F)c3)CC2)nc2ccccc12 (configuration not stated) | inactive | inactive |
| CCO[C@@H]1OC(=O)C[C@@H]1NC(=O)[C@@H]1CCCN1C(=O)[C@@H](NC(=O)c1ccc(N)c(Cl)c1)C(C)(C)C | inactive | inactive |
| CC(C)(C)Nc1nc(Nc2ccc(C(N)=O)cc2)cc(N)c1C#N | inactive | inactive |
| C=C[C@H]1[C@H](O[C@@H]2O[C@H](CO)[C@@H](O)[C@H](O)[C@H]2O)OC=C(C(=O)OC)[C@H]1CC(=O)O | inactive | inactive |
| Cc1ccc(S(=O)(=O)c2ccc([N+](=O)[O-])o2)cc1 | inactive | inactive |
| CC(=O)c1cc(C(=O)N[C@@H](C)Cn2ccc(-c3ccc(C#N)c(Cl)c3)n2)[nH]n1 | inactive | inactive |
| C=CC(=O)Nc1cc(Nc2ncc(Cl)c(-c3c[nH]c4ccccc34)n2)c(OC)cc1N(C)CCN(C)C | inactive | inactive |
| CC(=O)OC1C(O)C2C(C)C3=CC(=O)OC3(O)CC2C2(C)CCCC(C)(CO)C12 (configuration not stated) | inactive | inactive |
| c1cc(Nc2cc(C3CC3)[nH]n2)nc(Nc2ccc3nc[nH]c3c2)n1 | inactive | inactive |
| Cc1cc(NC(=O)Nc2ccc(F)c(F)c2)n(-c2ccccc2)n1 | inactive | inactive |
| CC(=O)O[C@@H]1C[C@H](O)[C@@]23CO[C@H](O)[C@]1(C)C2C[C@@H](O)[C@]1(C)C3C(=O)[C@H](OC(C)=O)[C@@]2(C)[C@H](c3ccoc3)C[C@H]3O[C@]321 (some centres not stated) | inactive | inactive |
| CCNC(=O)Nc1ncc(-c2cc(-c3c(C)cc(OC)cc3C)nc(-c3cnccn3)n2)s1 | inactive | inactive |
| CCCN1CCC(c2cccc(S(C)(=O)=O)c2)CC1 | inactive | inactive |
| COc1cc(N2CCC(N3CCN(C)CC3)CC2)ccc1Nc1ncc(Cl)c(-c2c[nH]c3ccccc23)n1 | inactive | inactive |

| SMILES | Potency [1] | Potency [2] |
| --- | --- | --- |
| COc1ccc(C(O)C(C)OC2OC(CO)C(O)C(O)C2O)cc1 (configuration not stated) | inactive | inactive |
| CC(CO)C1CCC2(C)CC3C(CO)CC(O)C3C(C)(O)C/C=C/12 (configuration not stated) | inactive | inactive |
| CC(=O)O[C@@H]1[C@@H](O)[C@H](C)O[C@@H](O[C@H]2[C@@H]3C=CO[C@@H](O[C@@H]4O[C@H](CO)[C@@H](O)[C@H](O)[C@H]4O)[C@@H]3[C@@]3(CO)O[C@@H]23)[C@@H]1OC(=O)/C=C/c1ccccc1 | inactive | inactive |
| CC1CC[C@]2(C(=O)O)CC[C@]3(C(=O)O)C(=CCC4[C@@]5(C)CC[C@H](O[C@@H]6O[C@H](CO)[C@@H](O)[C@H](O)[C@H]6O)C(C)(C)C5CC[C@]43C)C2C1C (some centres not stated) | inactive | inactive |
| CC1(O)CCCC2(C)C1CCC13CC(CO)C(CCC12)C3 (configuration not stated) | inactive | inactive |
| CCS(=O)(=O)N1CCN(c2ccc(Nc3ncc(C(N)=O)c(NC4CC4)n3)cc2)CC1 | inactive | inactive |
| CCCOC(c1cc2nccc(C(=O)O)c2[nH]1)c1ccccc1Cl (configuration not stated) | inactive | inactive |
| COc1cccc(Nc2ncnn3ccc(CN4CC[C@@H](N)[C@H](O)C4)c23)c1 | inactive | inactive |
| NC(=O)c1cccc2cn(-c3ccc(C4CCCNC4)cc3)nc12 (configuration not stated) | inactive | inactive |
| CC1(C(=O)O)CCCC2(C)C3=CCC4CC3(CCC12)CC4CO (configuration not stated) | inactive | inactive |
| NC(=O)[C@H]1CCS[C@@H]2C[C@]3(CCCN3C(=O)Cc3ccc(NC(=O)COc4ccc(Cl)cc4Cl)cc3)C(=O)N12 | inactive | inactive |
| C=C(C)C1CCC2(C(=O)O)CCC3(C(=O)O)C(CCC4C5(C)CCC(O)C(C)(C(=O)O)C5CCC43C)C12 (configuration not stated) | inactive | inactive |
| CC(C)Oc1ccc(C(=O)NC(CNC(=O)CN(C)C)Cc2ccc(-c3cn4cccc(C(C)O)c4n3)cc2)cc1Cl (configuration not stated) | inactive | inactive |
| CCC(C)C(=O)OC1CC(O)C23C4OCC5(C(O)CC2C1(C)C(O)O4)C3C(=O)CC1(C)C(c2ccoc2)CC2OC215 (configuration not stated) | inactive | inactive |
| CC(=O)O[C@]1(C(C)=O)CC[C@H]2[C@@H]3C[C@H](C)C4=CC(=O)C=C[C@]4(C)[C@@]3(F)[C@@H](O)C[C@@]21C | inactive | inactive |
| CNC(C)C(=O)NC(C(=O)N1CCCC1c1nc(C(=O)c2ccc(F)cc2)cs1)C1CCCCC1 (configuration not stated) | inactive | inactive |
| CC(=O)N[C@@H](Cc1c[nH]c2ccccc12)C(=O)N[C@@H](CCC(=O)O)C(=O)N[C@@H](Cc1cnc[nH]1)C(=O)N[C@@H](CC(=O)O)C(=O)Nc1ccc2c(C(F)(F)F)cc(=O)oc2c1 (Ac-WEHD-{AFC}) | inactive | inactive |
| CCOc1cc(C)c(Cl)cc1S(=O)(=O)n1cnc2ccccc21 | inactive | inactive |
